TDP1 cell noCPT: qHTS for Inhibitors of human tyrosyl-DNA phosphodiesterase 1 (TDP1): qHTS in cells in absence of CPT; AID 686978, 2013; Potency, µM (doses to about 46.2 µM), for the others: at the highest dose activity change, negative = growth inhibition, most hits filed as inhibitors; 420,000 compounds, 15% hits; DT40 Tdp1-/- hTDP1 cells, no CPT, ATP luminescence, 48 h; note: potency is the fitted concentration of half-maximal effect; nearly all actives have a fitted effect of over 55% in size
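Luminescent ATP content (CellTiter-Glo) served as the growth readout. Knockout chicken DT40 cells expressing human TDP1 were exposed to compounds without camptothecin for a minimum 48 hr at 37 °C.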
TDP1 cell CPT: growth inhibition of DT40 Tdp1-/-;hTDP1 cells with camptothecin (screen for TDP1 inhibitors); AID 686979; 420,000 compounds, 12% hits; Potency, µM (titrated, usually from 46.2 µM), for the others: at the highest dose activity change, negative = growth inhibition, hits mostly inhibitors; chicken DT40 Tdp1-/-;hTDP1 cells + 20 nM CPT, ATP luminescence, 48 h; note: potency is the fitted concentration of half-maximal effect; nearly all actives have a fitted effect of over 55% in size
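Chicken DT40 Tdp1-/- cells stably complemented with human TDP1 were seeded at 400 cells/well in medium containing 20 nM camptothecin, exposed to pin-transferred compounds, and grown at 37 °C for at least 48 hr. Viability was read as ATP luminescence.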
RORgamma inh: ROR gamma (mouse) transcription inhibition; Drosophila S2 Gal4-RORgamma UAS-luciferase reporter, 20 h; Potency, µM (highest dose often 53.6 µM), without a hit: top-dose activity change, negative = inhibition, usual class: inhibitors; 310,000 compounds, 5.4% hits; P51450; note: potency is the fitted concentration of half-maximal effect; nearly all actives have a fitted effect of over 60% in size
Target sequence (P51450 whole entry, looked up, the tested form may be a part): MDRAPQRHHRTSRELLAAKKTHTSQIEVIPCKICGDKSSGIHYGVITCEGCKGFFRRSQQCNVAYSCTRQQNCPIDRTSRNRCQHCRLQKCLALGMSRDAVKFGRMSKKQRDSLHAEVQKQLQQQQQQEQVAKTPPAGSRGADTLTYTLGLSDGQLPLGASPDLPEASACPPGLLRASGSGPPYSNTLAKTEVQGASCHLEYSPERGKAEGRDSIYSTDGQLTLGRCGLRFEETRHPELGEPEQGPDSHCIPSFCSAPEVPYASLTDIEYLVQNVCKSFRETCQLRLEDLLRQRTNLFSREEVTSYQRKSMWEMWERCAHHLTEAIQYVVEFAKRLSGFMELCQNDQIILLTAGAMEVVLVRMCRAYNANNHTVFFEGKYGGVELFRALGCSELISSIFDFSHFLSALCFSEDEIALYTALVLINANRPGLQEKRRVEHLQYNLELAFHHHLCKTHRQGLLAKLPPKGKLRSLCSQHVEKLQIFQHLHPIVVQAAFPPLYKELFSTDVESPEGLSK
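Luciferase reporter read in Schneider cells carrying Gal4-RORγ (mouse) and UAS-Photinus luciferase; cells given compound 1 h before 700 uM copper sulfate induction, then incubated 20 h at ambient temperature.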
LDHA inh: inhibitors of human lactate dehydrogenase A | P00338 | purified LDHA, NADH/diaphorase-resazurin fluorescence; active compounds read low | activity change, % (values are at about 110 or 230 µM) | 480,000 compounds, 0.15% hits | AID 1347041; in the data active = activity change below about -30%; inconclusive = mostly about -25% to -30%;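 note: plate controls were DMSO wells for no effect and wells without enzyme for full effect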
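LDH5 2 nM; NADH 0.06 mM, pyruvate 0.2 mM; 200 mM Tris pH 7.4, EDTA, Tween-20; 5 min RT. Detection: diaphorase 0.133 mg/mL + resazurin 37 µM, fluorescence ex540/em590 at 0 and 20 min; normalized to enzyme-free and DMSO wells.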
IL1B secr inh: blocks inflammasome-driven IL-1 beta release | THP-1 LPS/ATP IL-1B secretion, AlphaLISA, 16 h; active compounds read low | activity change, % at 57.5 µM | 360,000 compounds, 4.7% hits | AID 743279; in the data active = activity change below about -50%; inconclusive = mostly about -30% to -49%
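Secreted IL-1B measured by AlphaLISA bead assay after 16 h compound exposure of THP-1 cells; compounds (final up to 57.5 uM) added 1 h before LPS (250 ng/mL) and ATP (1.25 mM) stimulation; lower signal means less secretion.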
VP16 counter: counter-screen for ROR gamma inhibitors: Gal4-VP16 reporter; 310,000 compounds, 3.5% hits; Drosophila S2 Gal4-VP16 UAS-luciferase, luminescence, 20 h; AID 2546; Potency, µM (titrated, usually from 53.6 µM), without a hit: at the highest dose activity, negative = inhibition, actives largely listed as inhibitors;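 note: Gal4-VP16 expression switched on by copper sulfate through the metallothionein promoter; potency is the fitted concentration of half-maximal effect; nearly all actives have a fitted effect of over 50% in size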
* hit, by the source's call; ! = not confirmed by another sample. An excerpt weighted towards active compounds, which were near 18% of everything screened. Unless noted, calls come from the whole dose curve; as a rule, active = well fitted curve in the direction sought with a large enough effect; inconclusive = small, poorly fitted or top-dose-only effect, or another doubt; inactive = no such curve, though single readings can be large; an effect the other way counts as inactive or inconclusive. Unless noted, % is set by controls: 0 for no effect and ±100 for the full control effect.

`O=C(N/N=C\c1ccc2c(c1)OCO2)c1ccco1` gave TDP1 cell noCPT inconclusive, TDP1 cell CPT inconclusive, RORgamma inh -44%, LDHA inh 3, IL1B secr inh 15 and VP16 counter -25%.
For CC(C)=CC1C(C(=O)NCC2CN(CC(C)C)CCO2)C1(C)C (stereo not drawn) the results were LDHA inh 3.
For CCc1cc(C(=O)N/N=C/c2ccc(OC)cc2)c2ccccc2n1 the results were TDP1 cell noCPT 3.3µM*, TDP1 cell CPT 7.3µM*, RORgamma inh 6%, LDHA inh -10, IL1B secr inh 15 and VP16 counter -8%.
Cc1c(-n2cc(C(=O)c3cc(F)ccc3O)cc(C#N)c2=O)c(=O)n(-c2ccccc2)n1C was read as TDP1 cell noCPT -10%, TDP1 cell CPT 4%, RORgamma inh 5%, LDHA inh -2, IL1B secr inh -56* and VP16 counter 5%.
`O=C(O)CCS(=O)(=O)Cc1cccc(Br)c1` gave LDHA inh -1.
For CCOc1ccccc1N1CCN(C(=O)CCCN2C(=O)c3cccc4cccc(c34)C2=O)CC1 the results were TDP1 cell noCPT 21µM*, TDP1 cell CPT 21µM*, RORgamma inh 11%, LDHA inh -6, IL1B secr inh -16 and VP16 counter -11%.
For CCC1(C)NC(c2ccc3c(c2)OCO3)=CC(c2ccccc2O)N1 (stereo not drawn) the results were TDP1 cell noCPT 11µM*, TDP1 cell CPT inconclusive and LDHA inh 0.
O=C(Nc1ccc(N2CCOCC2)c(S(=O)(=O)Nc2ccc(Cl)cc2)c1)c1ccc(=O)[nH]n1 was read as TDP1 cell noCPT -16%, TDP1 cell CPT -22%, LDHA inh 3 and IL1B secr inh -56*.
For COc1cc(OC)cc(-c2c(C#Cc3ccsc3)c3cc(-c4ccc(N(C)C)nc4)ccc3n2C)c1 the results were TDP1 cell noCPT 21µM*, TDP1 cell CPT inconclusive, LDHA inh -4 and IL1B secr inh 14.
`CNC(=O)C(CCSC)NC(=O)c1ccc2ccccc2n1` (stereo not drawn) gave LDHA inh 0.
For Cn1ccnc1C(NC(=O)Cc1n[nH]c(=O)c2ccccc12)c1ccccc1 (stereo not drawn) the results were LDHA inh 1.
Screening O=C1N(Cc2ccccc2)c2ccccc2C1(O)c1c[nH]c2ccccc12 (stereo not drawn) returned TDP1 cell noCPT -30%, TDP1 cell CPT -17% and LDHA inh -1.
O=C(NC(=S)NCc1ccccc1)c1ccc2c(c1)OCO2 was read as TDP1 cell noCPT -8%, TDP1 cell CPT -2%, RORgamma inh 7.9µM*, LDHA inh -2, IL1B secr inh -20 and VP16 counter 11µM*.
Screening Cc1cc(S(=O)(=O)N2CCN(c3c(C)cccc3C)CC2)ccc1F returned TDP1 cell noCPT inconclusive, TDP1 cell CPT -26%, RORgamma inh 10%, LDHA inh -4, IL1B secr inh 22 and VP16 counter -10%.
CCCCCc1ccc(OCCC[n+]2ccccc2)c(CCCCC)c1 was read as TDP1 cell noCPT 1µM*, TDP1 cell CPT 0.65µM*, RORgamma inh 10%, LDHA inh -1, IL1B secr inh -94* and VP16 counter -15%.
COc1ccc(C2CC(C(F)(F)F)n3nc(C(=O)Nc4ccc5c(c4)OCO5)cc3N2)cc1 (stereo not drawn) was read as TDP1 cell noCPT inconclusive, TDP1 cell CPT inconclusive, RORgamma inh 17%, LDHA inh -2, IL1B secr inh -2 and VP16 counter 1%.
Screening COc1ccc(CCNC(=O)c2cc(S(=O)(=O)N3CCCCC3)ccc2Cl)cc1 returned TDP1 cell noCPT 16µM*, TDP1 cell CPT 26µM*, LDHA inh -6 and IL1B secr inh -2.
